According to PubChem BioAssay AID1159580 (chemical genetic matrix, 2015):
Values joined by “and” are separate entries in the source; they are usually repeats but may differ in a detail not shown here. Equal entries are not always repeated. About 2,000 (36%) of roughly 5,500 compounds were called active. Not shown: some 18% with an inconclusive outcome. No stated cut-off is given here; in the data, active means normalized growth mostly below about 0.91 (no sharp cut-off); inconclusive means no clear call, values can overlap the other calls; inactive means mostly above about 0.92. The list shows a part of the results.

Experiment: chemical genetic growth profiling, strain panel (AID 1159580);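 further: tested at 20 µM; growth read once vehicle control cultures reached saturation at 30 °C; 1 = growth at the plate median or of vehicle wells; lower values mean less growth of the strain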
Conditions: S. cerevisiae deletion strains, growth OD

Measured: normalized growth

CC(=O)C1CCC2C3CCC4C[C@H](O)CCC4(C)C3C[C@H](O)C12C (some centres not stated)
inactive: locus YAL013W, strain DEP1, active compounds read low 1.03 | locus YAL021C, strain ccr4, active compounds read low 0.96 | locus YAL026C, strain drs2, active compounds read low 0.984 | locus YAL030W, strain snc1, active compounds read low 0.971 | locus YBL061C, strain skt5, active compounds read low 0.989 | locus YBR009C, strain hhf1, active compounds read low 0.963 | locus YBR021W, strain FUR4, active compounds read low 1.02 | locus YBR023C, strain chs3, active compounds read low 0.989 | locus YBR171W, strain sec66, active compounds read low 0.961 | locus YBR229C, strain ROT2, active compounds read low 1.03 | locus YBR231C, strain swc5, active compounds read low 0.993 | locus YBR279W, strain paf1, active compounds read low 0.98 | locus YCL011C, strain gbp2, active compounds read low 0.957 | locus YCL016C, strain dcc1, active compounds read low 0.97 | locus YCL029C, strain bik1, active compounds read low 1 | locus YCL069W, strain vba3, active compounds read low 0.968 | locus YCR088W, strain abp1, active compounds read low 0.972 | locus YDL005C, strain med2, active compounds read low 0.971 | locus YDL035C, strain GPR1, active compounds read low 1.09 | locus YDL040C, strain nat1, active compounds read low 0.982 | locus YDL074C, strain BRE1, active compounds read low 1.16 | locus YDL101C, strain DUN1, active compounds read low 1.02 | locus YDL134C, strain PPH21, active compounds read low 1.05 | locus YDL185W, strain tfp1, active compounds read low 0.999 | locus YDL192W, strain arf1, active compounds read low 1.02 | locus YDR001C, strain nth1, active compounds read low 0.956 | locus YDR069C, strain doa4, active compounds read low 0.945 | locus YDR101C, strain arx1, active compounds read low 1.01 | locus YDR137W, strain rgp1, active compounds read low 0.966 | locus YDR150W, strain NUM1, active compounds read low 1.04 | locus YDR159W, strain sac3, active compounds read low 0.982 | locus YDR162C, strain NBP2, active compounds read low 1.04 | locus YDR195W, strain ref2 0.956 | locus YDR297W, strain sur2, active compounds read low 0.976 | locus YDR318W, strain mcm21, active compounds read low 1.02 | locus YDR334W, strain swr1, active compounds read low 0.962 | locus YDR335W, strain msn5, active compounds read low 0.982 | locus YDR388W, active compounds read low 1.01 | locus YDR392W, strain spt3, active compounds read low 0.978 | locus YDR502C, strain sam2, active compounds read low 1.01 | locus YEL003W, strain gim4, active compounds read low 0.979 | locus YEL037C, strain rad23, active compounds read low 0.972 | locus YEL061C, strain CIN8 (second series), active compounds read low 0.973 | locus YEL061C, strain CIN8, active compounds read low 1.03 | locus YER015W, strain faa2, active compounds read low 0.968 | locus YER016W, strain bim1, active compounds read low 0.971 | locus YER110C, active compounds read low 0.987 | locus YER111C, strain swi4, active compounds read low 0.978 | locus YER155C, strain BEM2 (second series), active compounds read low 0.979 | locus YER155C, strain BEM2, active compounds read low 1.02 | locus YER167W, strain BCK2, active compounds read low 1.02 | locus YFR010W, strain ubp6, active compounds read low 0.975 | locus YGL078C, strain dbp3, active compounds read low 0.995 | locus YGL086W, strain mad1, active compounds read low 1.01 | locus YGL167C, strain pmr1, active compounds read low 0.96 | locus YGL173C, strain kem1, active compounds read low 0.965 | locus YGL227W, strain vid30, active compounds read low 0.972 | locus YGL240W, strain doc1, active compounds read low 0.984 | locus YGL248W, strain PDE1, active compounds read low 1.08 | locus YGL253W, strain hxk2, active compounds read low 0.963 | locus YGR078C, strain PAC10, active compounds read low 1.07 | locus YGR135W, strain pre9, active compounds read low 0.998 | locus YGR252W, strain gcn5, active compounds read low 1.06 | locus YHR013C, strain ard1, active compounds read low 0.942 | locus YHR027C, strain rpn1, active compounds read low 0.971 | locus YHR030C, strain SLT2, active compounds read low 1.01 | locus YHR079C, strain IRE1 (second series), active compounds read low 1.01 | locus YHR079C, strain IRE1, active compounds read low 1.02 | locus YHR094C, strain hxt1, active compounds read low 1 | locus YHR129C, strain ARP1, active compounds read low 1.04 | locus YHR142W, strain chs7, active compounds read low 0.953 | locus YHR200W, strain rpn10, active compounds read low 1.01 | locus YIL066C, strain RNR3, active compounds read low 1.04 | locus YIL073C, strain SPO22, active compounds read low 1.12 | locus YIL125W, strain kgd1, active compounds read low 1.01 | locus YIR030C, strain dcg1, active compounds read low 1.01 | locus YJL092W, strain hpr5, active compounds read low 0.964 | locus YJL095W, strain BCK1 (second series), active compounds read low 0.961 | locus YJL095W, strain BCK1, active compounds read low 1.07 and 1.01 | locus YJL115W, strain asf1, active compounds read low 0.963 | locus YJL129C, strain trk1, active compounds read low 0.968 | locus YJL134W, strain LCB3, active compounds read low 1.01 | locus YJL154C, strain vps35, active compounds read low 0.968 | locus YJL164C, strain tpk1, active compounds read low 0.96 | locus YJL166W, strain qcr8, active compounds read low 0.975 | locus YJL168C, strain set2, active compounds read low 0.987 | locus YJL187C, strain SWE1 (second series), active compounds read low 1.04
